Test results from PubChem BioAssay (NCI).
This is part of a sample that, as a whole, favours compounds with a hit. Of some 79,000 tested, about 15% had one in any assay. Activity calls are given as the source filed them. No stated cut-off is given here; in the data, active means growth inhibition above about 70%; inactive means the rest.

Key:
[1] = NCI Yeast Anticancer Drug Screen. Data for the rad50 strain (AID 155);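 further: 0% = growth of vehicle-only cultures of the same strain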; details: S. cerevisiae rad50 strain growth inhibition; at 50.0 µM; stronger effect = higher value
In short: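 Vehicle-treated cultures provide the reference for the growth inhibition reported for compound-exposed, repair-deficient yeast.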

[2] = NCI Yeast Anticancer Drug Screen. Data for the mec2-1 strain (AID 157); details: S. cerevisiae mec2-1 strain, at 50.0 µM, stronger effect = higher value
In short: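 Using mec2-1 yeast: add compound, measure growth, express inhibition versus vehicle-treated cultures.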

[3] = NCI Yeast Anticancer Drug Screen. Data for the sgs1 mgt1 strain (AID 161);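 further: 0% = growth of cultures given vehicle only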; details: S. cerevisiae sgs1 mgt1 strain, at 50.0 µM, stronger effect = higher value
In short: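 Yeast cells carrying a defined DNA-repair defect were exposed to test compounds. Growth inhibition was measured relative to vehicle-treated controls.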

[4] = NCI Yeast Anticancer Drug Screen. Data for the cln2 rad14 strain (AID 165);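 further: 0% = growth equal to vehicle treated cultures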; details: S. cerevisiae cln2 rad14 strain, at 50.0 µM, stronger effect = higher value
In short: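 Yeast strain cln2 rad14, bearing defects in cell cycle control and DNA repair, serves as the test system; values reflect growth inhibition compared with vehicle.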

[5] = NCI Yeast Anticancer Drug Screen. Data for the bub3 strain (AID 167); details: S. cerevisiae bub3 mutant strain, at 50.0 µM, stronger effect = higher value
In short: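 Mutant yeast screening strain plus compound; vehicle-treated cultures serve as the 0% inhibition reference.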

[6] = NCI Yeast Anticancer Drug Screen. Data for the mlh1 rad18 strain (AID 175); details: S. cerevisiae mlh1 rad18 strain growth inhibition; at 50.0 µM; stronger effect = higher value
In short: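 Steps: expose repair-defective yeast to compound; measure growth; express inhibition against vehicle-treated controls.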

Measured: growth inhibition

O=C1OCC2C(=O)N3Cc4cc5ccccc5nc4C3CC12 (stereo not drawn)
inactive: [1] 11.9% | [2] 10.2% | [3] -2.5% | [4] 8.85% | [5] -15.8% | [6] 9.55%

C=CCOC(=O)c1cccc(C)c1
inactive: [1] 9.7% | [2] 0.3% | [3] -1% | [4] -41.4% | [5] 9.9% | [6] 7.7%

C1CCN(c2nsc(N3CCCCC3)n2)CC1
inactive: [1] -13.7% | [2] -5.15% | [3] 2.95% | [4] -52.1% | [5] -14.6% | [6] 18.2%

NCCC(=O)OC1CCCc2c(O)c3c(c(O)c21)C(=O)c1ccccc1C3=O (stereo not drawn)
active: [1] 98.8% | [2] 99.4% | [3] 99.4% | [4] 98.9% | [5] 98.8% | [6] 99.2%

COc1ccc(C(=O)c2ccccc2)cc1OC
inactive: [1] 2.95% | [2] 13.8% | [3] -4.25% | [4] -21.4% | [5] -1.2% | [6] -7.85%

CC12CCC(=O)[C@@]1(C)CCCC2=O (stereo partly drawn)
inactive: [1] -13% | [2] 5% | [3] -23.1% | [4] 6.8% | [5] -6.9% | [6] 5.05%

c1ccc(-c2cnc3cccnc3n2)cc1
inactive: [1] -2.1% | [2] -24.7% | [3] -19.2% | [4] -36.5% | [5] -10.1% | [6] -12.6%

CCOC(=O)CC(c1ccc2c(c1)OCO2)c1cc(OC)c(OC)c(OC)c1 (stereo not drawn)
inactive: [1] -7.65% | [2] 24.9% | [3] -3% | [4] 0.45% | [5] 29.1% | [6] 3.2%

Cc1cc([N+](=O)[O-])c(Cl)cc1Cl
inactive: [1] -22.8% | [2] 25.3% | [3] -9.35% | [4] 26.5% | [5] 12.2% | [6] 5.5%

CC(CCCSC(=N)N)SC(=N)N (stereo not drawn)
inactive: [1] 4.9% | [2] -3.5% | [3] -0.3% | [4] 24.2% | [5] -2.2% | [6] 12.6%

C=CCCC1CN2CCc3cc(OC)c(OC)cc3C2CC1=O (stereo not drawn)
inactive: [1] 15.3% | [2] 16.1% | [3] 10.6% | [4] -41.7% | [5] 28.4% | [6] 20.1%

N#CC1CC=CCN1CCc1ccccc1 (stereo not drawn)
inactive: [1] -9.5% | [2] -5.75% | [3] -4.95% | [4] 42.5% | [5] 20.7% | [6] 7.5%

CCN(CC)C(=O)Nc1cccc(O)c1
inactive: [1] -6.55% | [2] 6.65% | [3] -2.6% | [4] -28.7% | [5] -0.25% | [6] 5.65%

CCCCCCCCCCCCOc1ccccn1
inactive: [1] -11.2% | [2] -33.6% | [3] -7.65% | [4] -7.45% | [5] -11.6% | [6] -4.55%

ClC(=Nc1ccccc1)c1cc(Cl)ccn1
inactive: [1] 18.1% | [2] -1.8% | [3] 8.3% | [4] -12.4% | [5] 50% | [6] 8.15%

O=C1OC(CC(=O)c2ccc(Cl)c(Cl)c2)C(Cl)=C1Cl (stereo not drawn)
inactive: [1] 43.1% | [2] 12.3% | [3] 33.1% | [4] 29.9% | [5] 30% | [6] 52.7%

CCCC(=O)Nc1cc(C(=O)N2C[C@H]3C[C@@]34C2=CC(=O)c2[nH]cc(C)c24)n(COC)c1
inactive: [1] 43.9% | [2] 59.2% | [3] 68.2% | [4] 41.4% | [5] 5.85% | [6] 69.8%

COC(=O)c1cc(=O)c2c(=O)[nH]c(=O)[nH]c2[nH]1
inactive: [1] -3.65% | [2] -1.25% | [3] 2% | [4] -26.8% | [5] -8.6% | [6] 3.65%

CC1c2[nH]c3ccccc3c2CC1C(=O)O (stereo not drawn)
inactive: [1] 10.3% | [2] 12.6% | [3] 5.25% | [4] -13.2% | [5] -9.8% | [6] -5.35%

CCOC(=O)Nc1nc(-c2ccccc2)c(C)s1
inactive: [1] -23.2% | [2] -20.8% | [3] -16.8% | [4] -7.1% | [5] -44.9% | [6] -2.15%

CC(NCCCNC(C)C(=O)O)C(=O)O (stereo not drawn)
inactive: [1] 21.8% | [2] 1.45% | [3] 26.8% | [4] 32.3% | [5] 11.1% | [6] 13.4%

COC(=O)c1sc(C(=O)OC)c2c1CS(=O)C2
inactive: [1] -10.3% | [2] 2.1% | [3] 10.1% | [4] 30% | [5] 5.45% | [6] 42.2%

FC(F)(F)c1ccc(C=NC23CC4CC(CC(C4)C2)C3)cc1
inactive: [1] -8.85% | [2] -9% | [3] -16.2% | [4] -27.1% | [5] -18.9% | [6] -30.9%

CCOC(Cn1ncc(C#N)c1N)OCC
inactive: [1] -13.7% | [2] -7.75% | [3] -25.5% | [4] -15.9% | [5] -5.95% | [6] 5.65%

CC(=O)Oc1ccccc1[C@H]1CC(=O)C[C@H](c2ccccc2OC(C)=O)C12C(=O)c1ccccc1C2=O
inactive: [1] -12.8% | [2] -18.4% | [3] -7.55% | [4] 30.1% | [5] -17.4% | [6] 9.3%

O=C(Nc1cccc(Cl)c1Cl)c1cc(/C=C/c2ccc([N+](=O)[O-])cc2)on1
inactive: [1] -21.2% | [2] 1.15% | [3] -12.8% | [4] 9.1% | [5] -8.25% | [6] -3.85%

O=C(Cc1ccc2cc3c(cc2c1)OCO3)NCCc1ccc2c(c1)OCO2
inactive: [1] 30.4% | [2] -8.4% | [3] 25.8% | [4] -11.2% | [5] -1.25% | [6] 8.8%

COc1ccc(NC(=O)Oc2ccc3c(C)cc(=O)oc3c2)c(OC)c1 (tested in a mixture with another compound)
inactive: [1] -3.7% | [2] -6.2% | [3] -22.6% | [4] -19.7% | [5] 1.8% | [6] 12.3%

CCN(CC)CC1c2ccccc2C(CNc2ccccc2)N1C (stereo not drawn)
inactive: [1] 4.5% | [2] 29.4% | [3] -10.1% | [4] 14.2% | [5] 5.65% | [6] 7.65%

COc1ccc(Cl)cc1NC(=O)Nc1cc(C)ccc1Cl
inactive: [1] -8.35% | [2] 25.8% | [3] 27.4% | [4] -25.2% | [5] 28.8% | [6] 9.9%

O=C(Nc1ccc(NC(=O)Nc2ccc(C3=NCCN3)cc2)cc1)Nc1ccc(C2=NCCN2)cc1
inactive: [1] -7.7% | [2] 7.15% | [3] 7.65% | [4] -1.7% | [5] -21.1% | [6] -19.6%

Oc1ccc(C2=NNC(c3ccc(O)cc3)=NN2)cc1
inactive: [1] 12.7% | [2] 11.9% | [3] 17% | [4] 21.1% | [5] 12.8% | [6] 10.1%

CCCCC(C)NC=O (stereo not drawn)
inactive: [1] 31.4% | [2] 13% | [3] 3.9% | [4] 9% | [5] 14.4% | [6] 24.6%

Cn1nnc(/C(N)=N/N=C/c2ccccc2)n1
inactive: [1] 1.95% | [2] -10.8% | [3] -1.55% | [4] -22.2% | [5] -12.6% | [6] -15.4%

N#CC1(C#N)CC1(C#N)C#N
inactive: [1] 7.9% | [2] 16.4% | [3] -1.75% | [4] 27.1% | [5] 12.7% | [6] 15.2%

Nc1nc(CCC(=O)O)cs1
inactive: [1] -6.85% | [2] -14.4% | [3] 4.9% | [4] -24.1% | [5] -1.45% | [6] -18.7%

CC(C)=CCC/C(C)=C/CNc1ncnc2c1ncn2C1OC(CO)C(O)C1O (stereo not drawn)
inactive: [1] -4.3% | [2] 13.7% | [3] 6.6% | [4] -37% | [5] 12.9% | [6] 27.6%

O=C(/C=C\c1cccc2ccccc12)c1cccc2ccccc12
inactive: [1] 35.5% | [2] 12.8% | [3] 0.55% | [4] -4.75% | [5] 23.1% | [6] 34.4%
